The text below walks through data of ChEMBL document CHEMBL3988442, “University of Dundee, Small-Polar-MMV Screening Library” (2021).

For part of these data: Entries with a potency or affinity are not part of this list.

What all share (parameters): scale not given: direction of the effect not stated beside the values
The target in assay [1] is Protein translocase subunit SecA (Escherichia coli (strain K12)) (UniProt P10408). The experiment in a line: Assay to Identify E. coli SecA ATPase Inhibitors. It counts as functional. To be noted: 30 µM.
Sequence of Protein translocase subunit SecA (Escherichia coli (strain K12)) (P10408 whole entry): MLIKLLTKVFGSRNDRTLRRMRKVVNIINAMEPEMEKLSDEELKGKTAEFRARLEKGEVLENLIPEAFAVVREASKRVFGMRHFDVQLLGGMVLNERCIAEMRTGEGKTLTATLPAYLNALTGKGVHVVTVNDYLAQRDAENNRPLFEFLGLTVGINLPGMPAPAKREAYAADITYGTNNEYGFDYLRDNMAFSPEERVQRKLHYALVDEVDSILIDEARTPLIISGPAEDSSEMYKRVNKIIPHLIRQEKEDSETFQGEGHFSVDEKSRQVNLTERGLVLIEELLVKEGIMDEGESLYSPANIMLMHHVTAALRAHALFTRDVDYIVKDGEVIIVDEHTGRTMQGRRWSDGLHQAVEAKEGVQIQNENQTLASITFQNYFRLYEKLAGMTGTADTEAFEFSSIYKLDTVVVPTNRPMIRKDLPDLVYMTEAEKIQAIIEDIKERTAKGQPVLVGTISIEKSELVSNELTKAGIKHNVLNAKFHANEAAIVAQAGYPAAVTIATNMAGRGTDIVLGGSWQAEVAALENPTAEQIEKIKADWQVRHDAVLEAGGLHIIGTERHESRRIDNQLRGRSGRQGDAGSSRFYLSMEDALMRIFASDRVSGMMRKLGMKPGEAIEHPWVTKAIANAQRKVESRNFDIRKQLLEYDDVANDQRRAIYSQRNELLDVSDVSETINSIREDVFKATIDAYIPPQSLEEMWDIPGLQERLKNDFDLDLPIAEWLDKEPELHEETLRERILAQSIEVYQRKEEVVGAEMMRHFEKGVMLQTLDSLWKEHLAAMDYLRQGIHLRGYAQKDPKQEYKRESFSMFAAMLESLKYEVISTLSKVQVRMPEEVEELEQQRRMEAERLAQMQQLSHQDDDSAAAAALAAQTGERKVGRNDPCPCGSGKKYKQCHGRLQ
The target in assay [2] is T1, Ubiquitin-activating enzyme e1, putative (Leishmania donovani (strain BPK282A1)) (UniProt E9BSI1).
T1 sequence (whole entry): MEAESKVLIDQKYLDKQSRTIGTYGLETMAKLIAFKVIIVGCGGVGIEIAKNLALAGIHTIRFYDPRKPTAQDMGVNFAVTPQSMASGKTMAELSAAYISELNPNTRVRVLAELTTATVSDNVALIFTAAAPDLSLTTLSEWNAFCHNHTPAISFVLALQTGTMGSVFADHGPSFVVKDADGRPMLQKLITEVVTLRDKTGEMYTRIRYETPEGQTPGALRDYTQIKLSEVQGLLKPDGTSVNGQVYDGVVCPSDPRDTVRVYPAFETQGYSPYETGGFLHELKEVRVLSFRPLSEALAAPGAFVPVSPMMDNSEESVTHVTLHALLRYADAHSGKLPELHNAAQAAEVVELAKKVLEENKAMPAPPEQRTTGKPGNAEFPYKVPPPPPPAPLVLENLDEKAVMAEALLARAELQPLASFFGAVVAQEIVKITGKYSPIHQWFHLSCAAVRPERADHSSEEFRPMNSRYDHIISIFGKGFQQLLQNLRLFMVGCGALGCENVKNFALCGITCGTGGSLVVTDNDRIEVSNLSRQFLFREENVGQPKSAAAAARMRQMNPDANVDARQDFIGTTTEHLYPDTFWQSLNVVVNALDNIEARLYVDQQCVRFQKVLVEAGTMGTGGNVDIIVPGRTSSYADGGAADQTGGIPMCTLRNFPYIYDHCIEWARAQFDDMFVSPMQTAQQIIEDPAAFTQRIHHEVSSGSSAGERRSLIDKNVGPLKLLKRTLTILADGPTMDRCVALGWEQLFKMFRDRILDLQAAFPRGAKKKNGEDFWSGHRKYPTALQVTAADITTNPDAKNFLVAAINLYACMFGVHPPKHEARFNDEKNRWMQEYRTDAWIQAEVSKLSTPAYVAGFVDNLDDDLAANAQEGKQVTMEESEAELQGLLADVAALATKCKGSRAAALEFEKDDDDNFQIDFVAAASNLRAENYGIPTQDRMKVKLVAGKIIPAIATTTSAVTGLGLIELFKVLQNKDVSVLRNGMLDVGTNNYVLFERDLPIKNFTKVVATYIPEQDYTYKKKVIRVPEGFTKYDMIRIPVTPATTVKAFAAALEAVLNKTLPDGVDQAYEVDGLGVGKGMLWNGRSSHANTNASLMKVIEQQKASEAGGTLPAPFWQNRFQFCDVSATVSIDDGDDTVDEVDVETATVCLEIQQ
The assay can be described thus: Leishmania donovani Ubiquitin Activating Enzyme (LdE1). Format: functional. The settings on record: 30 µM.

Assay [3] concerns the target Sialic acid-binding Ig-like lectin 9 (Homo sapiens) (UniProt Q9Y336). The assay can be described thus: Hs-Siglec9 ALPHAscreen SOP 20170721. To be noted: 10 µM. On the technique in general: Bead proximity is the source of the signal in Alpha formats.
Assay [4] has as its system Trypanosoma cruzi. The experiment in a line: Trypanosoma cruzi phosphomannomutase and mannose-1-phosphate guanylyltransferase assay. Format: functional. To be noted: 10 µM.
The target of assay [5] is T2, Arginase-2, mitochondrial (Homo sapiens) (UniProt P78540).
T2 sequence (whole entry): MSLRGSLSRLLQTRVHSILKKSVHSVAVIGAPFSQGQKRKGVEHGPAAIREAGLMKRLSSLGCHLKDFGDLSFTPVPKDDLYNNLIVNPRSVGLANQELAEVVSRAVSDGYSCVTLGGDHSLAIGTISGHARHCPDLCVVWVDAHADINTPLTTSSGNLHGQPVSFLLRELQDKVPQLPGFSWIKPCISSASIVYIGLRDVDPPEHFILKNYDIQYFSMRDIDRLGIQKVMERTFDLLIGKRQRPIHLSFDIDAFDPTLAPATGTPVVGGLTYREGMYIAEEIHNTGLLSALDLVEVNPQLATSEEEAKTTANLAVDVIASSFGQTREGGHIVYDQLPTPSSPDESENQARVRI
The assay can be described thus: in vitro enzyme assay to detect the production of urea directly proportional to the activity of Arginase II. Also: in the data most compounds retested in dose-response had high values. The settings on record: 33.3 µM. It counts as functional.

Assay [6] has as its target T3, Proteasome subunit beta (Trypanosoma cruzi) (UniProt O96673).
T3 sequence (whole entry): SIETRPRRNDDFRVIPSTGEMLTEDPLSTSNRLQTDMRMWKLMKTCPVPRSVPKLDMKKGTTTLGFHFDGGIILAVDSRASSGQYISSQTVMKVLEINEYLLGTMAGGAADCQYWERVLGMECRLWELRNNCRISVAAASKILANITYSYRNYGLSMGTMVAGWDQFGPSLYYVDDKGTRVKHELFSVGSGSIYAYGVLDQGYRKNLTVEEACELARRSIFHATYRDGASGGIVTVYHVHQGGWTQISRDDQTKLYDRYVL
The experiment in a line: Trypanosoma cruzi proteasome chymotrypsin-like activity (TcProtChymo) assay. Also: in the data most compounds retested in dose-response had high values. The settings on record: 9.37 µM. Format: functional.

The species named for assay [7] is Homo sapiens. The experiment in a line: To identify inhibition of the IFN signalling (Jak-Stat) pathway via expression of an eGFP reporter gene under the control of an IFN-stimulated response element (ISRE) containing MxA promoter. To be noted: 30 µM. Format: functional. (In a reporter assay the amount or activity of a reporter protein is the signal.)
For assay [8], the target named is T4, Tyrosyl-tRNA synthetase, putative (Trypanosoma cruzi (strain CL Brener)) (UniProt Q4DSP6).
T4 sequence (whole entry): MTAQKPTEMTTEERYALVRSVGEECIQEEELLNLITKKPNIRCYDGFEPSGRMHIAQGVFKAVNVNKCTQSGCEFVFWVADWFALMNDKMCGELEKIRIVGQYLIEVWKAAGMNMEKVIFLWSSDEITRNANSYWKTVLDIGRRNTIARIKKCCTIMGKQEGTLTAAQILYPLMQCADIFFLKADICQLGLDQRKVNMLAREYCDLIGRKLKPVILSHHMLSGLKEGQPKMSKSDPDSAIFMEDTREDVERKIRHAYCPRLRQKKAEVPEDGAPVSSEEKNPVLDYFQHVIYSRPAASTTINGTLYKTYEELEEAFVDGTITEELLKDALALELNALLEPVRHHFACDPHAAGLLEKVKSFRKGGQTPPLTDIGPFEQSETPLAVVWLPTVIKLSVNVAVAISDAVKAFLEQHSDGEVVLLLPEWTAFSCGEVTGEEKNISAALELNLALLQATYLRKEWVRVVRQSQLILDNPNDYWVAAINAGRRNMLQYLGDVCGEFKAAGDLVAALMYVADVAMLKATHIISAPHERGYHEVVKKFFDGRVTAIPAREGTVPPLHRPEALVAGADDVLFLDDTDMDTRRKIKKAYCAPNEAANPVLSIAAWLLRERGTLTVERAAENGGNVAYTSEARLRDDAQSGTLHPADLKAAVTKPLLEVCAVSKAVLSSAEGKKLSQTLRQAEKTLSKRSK
The experiment in a line: Trypanosoma cruzi tyrosyl tRNA synthetase (TcYRS) _High Tyrosine SOP. Also: in the data most compounds retested in dose-response had high values. The settings on record: 30 µM. It counts as functional.

Assay [9] has as its target T4, Tyrosyl-tRNA synthetase, putative (Trypanosoma cruzi (strain CL Brener)). The assay can be described thus: Trypanosoma cruzi tyrosyl tRNA synthetase (TcYRS) SOP. Format: functional. The settings on record: 30 µM.
For assay [10], the target named is Chromo domain-containing protein 1 (Saccharomyces cerevisiae (strain ATCC 204508 / S288c) (Baker's yeast)) (UniProt P32657). The assay can be described thus: ScCHD-1 Enzyme Inhibition Assay. Also: in the data most compounds retested in dose-response had high values. Format: functional. To be noted: 30 µM.
Sequence of Chromo domain-containing protein 1 (Saccharomyces cerevisiae (strain ATCC 204508 / S288c) (Baker's yeast)) (P32657 whole entry, the tested form may be a part): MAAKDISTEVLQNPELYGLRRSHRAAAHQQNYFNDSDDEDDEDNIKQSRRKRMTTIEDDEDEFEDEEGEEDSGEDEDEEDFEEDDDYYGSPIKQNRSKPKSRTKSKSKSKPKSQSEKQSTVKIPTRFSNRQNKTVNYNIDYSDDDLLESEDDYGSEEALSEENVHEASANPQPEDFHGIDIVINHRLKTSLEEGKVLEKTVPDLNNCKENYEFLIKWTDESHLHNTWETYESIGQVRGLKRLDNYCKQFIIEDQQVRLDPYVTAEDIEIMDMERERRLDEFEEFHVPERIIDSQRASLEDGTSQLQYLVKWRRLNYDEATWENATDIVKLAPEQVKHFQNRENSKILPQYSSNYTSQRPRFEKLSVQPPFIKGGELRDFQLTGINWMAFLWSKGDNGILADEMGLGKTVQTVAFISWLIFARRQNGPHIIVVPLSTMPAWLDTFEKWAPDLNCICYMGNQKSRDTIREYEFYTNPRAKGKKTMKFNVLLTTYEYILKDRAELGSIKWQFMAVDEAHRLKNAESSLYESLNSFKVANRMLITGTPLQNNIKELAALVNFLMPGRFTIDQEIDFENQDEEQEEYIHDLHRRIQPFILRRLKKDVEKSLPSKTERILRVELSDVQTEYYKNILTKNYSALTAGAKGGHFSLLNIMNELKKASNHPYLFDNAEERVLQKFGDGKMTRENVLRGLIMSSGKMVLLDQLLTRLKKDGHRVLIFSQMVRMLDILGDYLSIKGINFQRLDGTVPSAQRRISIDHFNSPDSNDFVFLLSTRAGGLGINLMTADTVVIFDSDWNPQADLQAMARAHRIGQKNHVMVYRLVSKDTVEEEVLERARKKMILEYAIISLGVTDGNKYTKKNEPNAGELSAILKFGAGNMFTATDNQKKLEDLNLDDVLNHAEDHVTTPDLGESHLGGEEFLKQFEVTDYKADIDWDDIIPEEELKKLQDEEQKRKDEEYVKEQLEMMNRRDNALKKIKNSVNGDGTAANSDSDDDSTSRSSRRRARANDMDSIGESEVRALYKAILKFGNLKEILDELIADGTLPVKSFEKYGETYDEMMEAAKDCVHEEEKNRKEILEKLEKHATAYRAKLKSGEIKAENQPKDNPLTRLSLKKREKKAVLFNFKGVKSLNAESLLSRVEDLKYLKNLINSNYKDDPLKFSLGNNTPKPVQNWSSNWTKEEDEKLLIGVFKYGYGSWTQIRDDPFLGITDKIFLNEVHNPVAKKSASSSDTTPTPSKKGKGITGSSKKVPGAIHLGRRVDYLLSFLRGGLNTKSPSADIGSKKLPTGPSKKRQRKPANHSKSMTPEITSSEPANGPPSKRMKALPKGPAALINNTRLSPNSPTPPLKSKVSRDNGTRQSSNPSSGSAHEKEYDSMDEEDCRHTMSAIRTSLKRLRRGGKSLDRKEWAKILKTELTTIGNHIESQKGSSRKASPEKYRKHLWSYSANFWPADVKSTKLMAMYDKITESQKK

Sequence of Sialic acid-binding Ig-like lectin 9 (Homo sapiens) (Q9Y336 whole entry): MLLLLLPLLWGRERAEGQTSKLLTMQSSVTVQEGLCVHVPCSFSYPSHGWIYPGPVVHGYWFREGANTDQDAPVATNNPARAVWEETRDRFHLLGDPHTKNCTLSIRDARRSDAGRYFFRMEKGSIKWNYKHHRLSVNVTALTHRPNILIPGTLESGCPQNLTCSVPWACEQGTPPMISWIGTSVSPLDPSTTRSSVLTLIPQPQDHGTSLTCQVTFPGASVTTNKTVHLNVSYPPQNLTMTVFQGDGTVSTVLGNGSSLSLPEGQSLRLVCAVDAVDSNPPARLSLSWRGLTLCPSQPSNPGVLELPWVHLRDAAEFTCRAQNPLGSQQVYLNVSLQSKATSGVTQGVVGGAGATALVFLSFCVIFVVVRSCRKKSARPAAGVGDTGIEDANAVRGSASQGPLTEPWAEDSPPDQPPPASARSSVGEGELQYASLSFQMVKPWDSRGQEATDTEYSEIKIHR

Regarding `Cc1ccc(C(=O)N2CCN(Cc3ccsc3)CC2)n1C`, the Percent Effect in assay [1] is -2.67%; in assay [2], 5.33%; in [3], 2.26%; in assay [4], -1.61%; in [5] it was 0.887%; in [6] it was 5.34%. The Percent Effect in assay [7] is -8.24%; in [8], 5.79%; in assay [9], 7.69%; in assay [10], -6.68%.

In the case of `Cc1ccc(C(=O)N2CCC3(CC2)CC(N2CCCC2)C3)cc1`, the Percent Effect is -4.52% in assay [1]; 11.7% in [2]; 1.16% in assay [3]; -0.75% in assay [4]; 1.83% in assay [5]; 7.12% in assay [6]. The Percent Effect was -12.1% in assay [7], 8.7% in assay [8], 12.5% in assay [9] and -4.42% in assay [10].

As for `Cc1nnc(NC(=O)CN2CCCC(Cn3cncn3)C2)s1` (stereo not given), the Percent Effect in assay [1] is -3.75%; in assay [2] it was 10.7%; in assay [3] it was 7.25%; in assay [4], 1.41%; in assay [5], 6.21%; in assay [6], 12.3%. Also, the Percent Effect in assay [7] was -17.8%; in [8], 5.79%; in assay [9], 10.3%; in assay [10], -8.83%.

Take `CCOCC1CN(Cc2cnn(C)c2)Cc2nn(C)cc21` (stereo not given): the Percent Effect in assay [1] is 0.939%; in [2], -3.9%; in assay [3] it was -4.11%; in [4] it was -5.36%; in [5] it was 0.81%; in [6], 10.2%. Further, the Percent Effect in assay [7] was 4.03%; in [8] it was -1.58%; in [9] it was 0%; in assay [10], 2.52%.

Consider `CN(C)C[C@H]1OC[C@@H]2CCN(S(=O)(=O)c3ccccc3)C[C@@H]21`, for which the Percent Effect in assay [1] is -7.48%; in [2] it was 3.9%; in assay [3] it was 9.94%; in assay [4] it was -4.58%; in assay [5], -5.26%; in [6], 7.33%. The Percent Effect is 5.69% in assay [7], -2.63% in assay [8], -5.13% in assay [9] and -2.54% in assay [10].

Turning to `CC(=O)N1CCC2(CC1)C(=O)N(CC1CC1)c1ccccc12`, the Percent Effect in assay [1] was -5.06%; in assay [2] it was 9.09%; in assay [3] it was -0.719%; in assay [4], -3.56%; in assay [5], 5.48%; in [6], 10.6%. Moreover, the Percent Effect in assay [7] is 6.99%; in assay [8], 3.87%; in assay [9] it was 7.5%; in assay [10] it was -7.42%.

Regarding `Cc1cn2c(n1)CCC(NC(=O)c1cc(Br)cn1C)C2` (stereo not given), the Percent Effect in [1] was -8.37%; in assay [2], 0%; in [3] it was 0.858%; in assay [4], -3.41%; in assay [5], -1.33%; in assay [6], 8.23%. Besides, the Percent Effect in assay [7] was 12.4%; in [8], -1.58%; in assay [9] it was 0%; in assay [10], -4.6%.

For the compound `NC(=O)c1cc(NC(=O)NCCc2cc(F)cc(F)c2)ccc1F`, the Percent Effect in assay [1] was -0.0438%; in assay [2], 10.4%; in assay [3], 8.44%; in assay [4] it was 0.56%; in assay [5], -2.66%; in assay [6] it was 5.26%. Also, the Percent Effect is -4.36% in assay [7], 5.88% in assay [8], 23.5% in assay [9] and -11.6% in assay [10].

Turning to `CCC(NC(N)=O)c1ccccc1OCC(=O)N1CCCC1` (stereo not given), the Percent Effect in assay [1] was -1.4%; in assay [2], 10.3%; in assay [3], -13.8%; in assay [4], -4.41%; in assay [5], -4.92%; in [6] it was 9.81%. The Percent Effect was 16.9% in assay [7], 5.26% in [8], 18.1% in assay [9] and -6% in [10].

As for `COc1ccc(CC(=O)N2CCCC(n3cc(C)cn3)C2)cc1F` (stereo not given), the Percent Effect in assay [1] was -2.21%; in assay [2], -2.67%; in assay [3], 3.32%; in assay [4], 0.201%; in assay [5], 2.66%; in assay [6] it was 4.16%. Moreover, the Percent Effect was 3.46% in [7], 2.63% in [8], 2.56% in assay [9] and -4.37% in assay [10].

Regarding `Cc1ccc(-c2nnc(CNCCn3cc(C)cn3)o2)cc1`, the Percent Effect in assay [1] is 0.127%; in assay [2], 7.79%; in assay [3], 7.81%; in assay [4], -0.56%; in assay [5], 1.02%; in assay [6] it was 6.67%. Besides, the Percent Effect is -6.58% in assay [7], 4.9% in assay [8], 11.8% in [9] and -4.71% in [10].

Consider `Cc1cccnc1CN(C)CC1(O)CCCN(CC2CCCCC2)C1=O` (stereo not given), for which the Percent Effect in [1] is -5.13%; in assay [2], -2.7%; in assay [3], 19.5%; in assay [4] it was 6.69%; in assay [5] it was 5.94%; in assay [6], 9.76%. For the same compound, the Percent Effect was 23% in assay [7], 13.3% in assay [8], 17.1% in [9] and -2.65% in assay [10].
